Records with an inconclusive call do not appear. Some structures have more than one record in an assay (separate samples or runs), and their calls can disagree. The source made the active and inactive calls. The calls were made as follows, unless noted: active = hit-call score of the fitted dose curve at least 0.9, where 1 is the maximum; inconclusive = response in the unintended direction; inactive = score below 0.9.
Assays:
[1] = ATG_M_19_CIS: Attagene CIS-FACTORIAL HepG2 Assay for M19 Transcription Factor (Internal Marker) (AID 2282939; active = hit-call score of the fitted dose curve at least 0.9, where 1 is the maximum; inactive = score below 0.9); conditions: HepG2 Attagene CIS-FACTORIAL M19 internal marker reporter; actives raise or lower the signal
Procedure, shortened: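 HepG2, MRTU transient transfection, 24 h dosing. Total RNA → RT-PCR → 6-FAM primer extension → HpaI digest → CE fluorescence. Bidirectional curve fit, DMSO negative control.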

[2] = target: Hepatocyte nuclear factor 3-beta (Homo sapiens) (UniProt Q9Y261); test: ATG_FoxA2_CIS: Attagene CIS-FACTORIAL HepG2 Assay for human Forkhead box A2 (FOXA2) (AID 2282942; active = hit-call score of the fitted dose curve at least 0.9, where 1 is the maximum; inactive = score below 0.9); conditions: HepG2 cis-reporter transcription factor activity, 24 h; actives raise or lower the signal
Chain of Hepatocyte nuclear factor 3-beta (Homo sapiens) (Q9Y261 whole entry, looked up): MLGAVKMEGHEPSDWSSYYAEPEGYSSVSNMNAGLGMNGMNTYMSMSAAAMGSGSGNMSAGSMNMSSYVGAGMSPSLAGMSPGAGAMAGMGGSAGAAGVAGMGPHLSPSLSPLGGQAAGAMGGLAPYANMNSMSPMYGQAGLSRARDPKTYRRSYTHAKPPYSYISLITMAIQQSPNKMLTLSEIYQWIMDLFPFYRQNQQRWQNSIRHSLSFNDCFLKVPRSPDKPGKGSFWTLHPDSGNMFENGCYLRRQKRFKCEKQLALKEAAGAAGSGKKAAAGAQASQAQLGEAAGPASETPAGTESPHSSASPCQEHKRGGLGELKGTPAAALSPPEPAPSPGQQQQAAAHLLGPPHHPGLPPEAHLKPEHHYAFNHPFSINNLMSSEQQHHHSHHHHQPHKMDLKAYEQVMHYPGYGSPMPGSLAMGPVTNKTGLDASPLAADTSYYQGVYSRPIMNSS
Procedure, shortened: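 HepG2 transiently transfected with a multiplexed cis-promoter reporter library read endogenous FOXA2 activity. After 24 h compound exposure, reporter mRNA was quantified by RT-PCR, HpaI digestion and capillary electrophoresis. Bidirectional fit against DMSO.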

[3] = ATG_M_32_CIS: Attagene CIS-FACTORIAL HepG2 Assay for M32 Transcription Factor (Internal Marker) (AID 2282949; active = hit-call score of the fitted dose curve at least 0.9, where 1 is the maximum; inactive = score below 0.9;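 also: background control marker of the multiplexed CIS panel rather than a real target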); conditions: HepG2 Attagene cis-factorial M32 reporter, mRNA; actives raise or lower the signal
Procedure, shortened: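 Following 24 h chemical exposure of HepG2 cells transiently expressing cis-promoter reporter constructs, reporter transcript levels were determined by RT-PCR with fluorescent labelling and capillary electrophoresis, then fitted bidirectionally against DMSO.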

[4] = ATG_PXRE_CIS: Attagene CIS-FACTORIAL HepG2 Assay for human Pregnane X Receptor Element (PXRE) (AID 2282957; active = hit-call score of the fitted dose curve at least 0.9, where 1 is the maximum; inactive = score below 0.9); conditions: HepG2 Attagene CIS-FACTORIAL PXRE reporter, mRNA; actives raise or lower the signal
Procedure, shortened: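 Transfect HepG2 with MRTUs (cis promoter elements); dose chemical, incubate 24 h; isolate RNA, RT with oligo(dT), PCR, 6-FAM label, HpaI cut, CE. Gain/loss fit vs DMSO.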

[5] = target: human Peroxisome Proliferator-activated Receptor alpha (PPARa), PPARA (gene 5465) (UniProt Q07869); test: ATG_PPARa_TRANS: Attagene TRANS-FACTORIAL HepG2 Assay for human Peroxisome Proliferator-activated Receptor alpha (PPARa) (AID 2283001);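 as to AC50: potency for gain of reporter signal over DMSO so agonist or activator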
Chain of human Peroxisome Proliferator-activated Receptor alpha (PPARa), PPARA (gene 5465) (Q07869 whole entry, looked up, the tested form may be a part): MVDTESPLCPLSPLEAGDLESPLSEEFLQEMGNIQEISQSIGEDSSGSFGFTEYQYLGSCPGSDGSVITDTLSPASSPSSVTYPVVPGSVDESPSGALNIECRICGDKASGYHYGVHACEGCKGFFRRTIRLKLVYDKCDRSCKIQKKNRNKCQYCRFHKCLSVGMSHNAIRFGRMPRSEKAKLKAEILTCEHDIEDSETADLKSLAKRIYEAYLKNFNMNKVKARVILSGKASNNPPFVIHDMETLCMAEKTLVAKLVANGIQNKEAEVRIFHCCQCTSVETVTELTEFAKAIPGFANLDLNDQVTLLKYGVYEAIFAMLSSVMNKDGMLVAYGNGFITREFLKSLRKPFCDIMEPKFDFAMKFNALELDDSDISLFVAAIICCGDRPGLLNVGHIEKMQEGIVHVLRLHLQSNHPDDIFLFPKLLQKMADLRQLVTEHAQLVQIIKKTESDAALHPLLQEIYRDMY
Procedure, shortened: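 Reporter transcripts from GAL4-UAS units in transfected HepG2 were quantified 24 h after dosing. Detection used reverse transcription, PCR, fluorescent primer extension and capillary electrophoresis, with DMSO as baseline.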

[6] = target: Retinoic acid receptor RXR-alpha (Homo sapiens) (UniProt P19793); test: ATG_RXRa_TRANS: Attagene TRANS-FACTORIAL HepG2 Assay for human Retinoid X Receptor alpha (RXRa) (AID 2283012)
Chain of Retinoic acid receptor RXR-alpha (Homo sapiens) (P19793 whole entry, looked up, the tested form may be a part): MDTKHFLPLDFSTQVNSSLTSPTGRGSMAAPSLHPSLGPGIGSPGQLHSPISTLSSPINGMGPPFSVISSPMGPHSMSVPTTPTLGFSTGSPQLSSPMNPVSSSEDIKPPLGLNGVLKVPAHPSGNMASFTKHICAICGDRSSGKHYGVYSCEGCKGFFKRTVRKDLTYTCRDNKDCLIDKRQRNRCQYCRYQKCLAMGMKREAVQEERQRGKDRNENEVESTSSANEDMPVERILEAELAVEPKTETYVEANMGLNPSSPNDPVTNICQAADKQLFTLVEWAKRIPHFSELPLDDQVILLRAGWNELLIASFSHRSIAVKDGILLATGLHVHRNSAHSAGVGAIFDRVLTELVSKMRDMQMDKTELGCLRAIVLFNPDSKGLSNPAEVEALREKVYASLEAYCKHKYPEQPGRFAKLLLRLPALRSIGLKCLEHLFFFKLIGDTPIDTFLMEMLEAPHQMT
Procedure, shortened: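 Cells (HepG2) carried transiently transfected GAL4-responsive reporter units. Following a 24 h chemical incubation, reporter mRNA induction was read via RT-PCR fragment analysis; DMSO served as negative control and baseline.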

[7] = target: Retinoic acid receptor alpha (Homo sapiens) (UniProt P10276); test: ATG_DR5_RAR_CIS: Attagene CIS-FACTORIAL HepG2 Assay for human Retinoic Acid Receptor Alpha (RARE), DR5 submotif (AID 2282934; active = hit-call score of the fitted dose curve at least 0.9, where 1 is the maximum; inactive = score below 0.9); conditions: HepG2 Attagene cis-factorial RARE DR5 reporter, mRNA; actives raise or lower the signal
Chain of Retinoic acid receptor alpha (Homo sapiens) (P10276 whole entry, looked up): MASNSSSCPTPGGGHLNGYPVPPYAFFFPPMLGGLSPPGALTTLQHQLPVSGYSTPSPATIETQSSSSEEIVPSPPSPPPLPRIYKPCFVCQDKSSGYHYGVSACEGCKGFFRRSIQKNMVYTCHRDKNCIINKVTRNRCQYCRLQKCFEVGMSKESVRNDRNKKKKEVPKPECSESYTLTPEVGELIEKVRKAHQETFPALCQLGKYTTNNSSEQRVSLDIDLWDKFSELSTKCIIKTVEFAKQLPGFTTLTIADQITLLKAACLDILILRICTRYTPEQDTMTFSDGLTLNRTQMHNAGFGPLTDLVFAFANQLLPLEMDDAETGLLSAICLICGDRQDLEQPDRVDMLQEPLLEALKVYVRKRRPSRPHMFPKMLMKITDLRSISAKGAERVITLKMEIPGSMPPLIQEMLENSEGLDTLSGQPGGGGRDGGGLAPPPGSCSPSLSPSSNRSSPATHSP
Procedure, shortened: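 HepG2, transient cis-reporter transfection, 24 h exposure. mRNA readout: RT-PCR, FAM label, HpaI cut, capillary electrophoresis. DMSO baseline, gain/loss fitting.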

[8] = ATG_PBREM_CIS: Attagene CIS-FACTORIAL HepG2 Assay for human Phenobarbital-responsive Enhancer Module (PBREM) (AID 2282955; active = hit-call score of the fitted dose curve at least 0.9, where 1 is the maximum; inactive = score below 0.9); conditions: HepG2 PBREM cis-reporter, Attagene multiplexed transcription; actives raise or lower the signal
Procedure, shortened: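 HepG2 cells transiently transfected with multiple cis-regulated reporter units measure endogenous transcription factor activity; 24 h compound exposure. Reporter mRNA quantified by RT-PCR, fluorescent labelling, HpaI digestion and capillary electrophoresis; bidirectional fit versus DMSO.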

[9] = ATG_RORE_CIS: Attagene CIS-FACTORIAL HepG2 Assay for human RAR-related Orphan Receptor Element (RORE) (AID 2282959; active = hit-call score of the fitted dose curve at least 0.9, where 1 is the maximum; inactive = score below 0.9); conditions: HepG2 Attagene cis-factorial RORE reporter, mRNA; actives raise or lower the signal
Procedure, shortened: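 HepG2 cells carrying transiently transfected cis-regulated reporter units; RORE-driven reporter mRNA quantified 24 h post-dosing by RT-PCR, 6-FAM primer extension, HpaI digestion and capillary electrophoresis. Bidirectional fit versus DMSO.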

[10] = ATG_Sox_CIS: Attagene CIS-FACTORIAL HepG2 Assay for human SRY-box transcription factor (SOX) (AID 2282960; active = hit-call score of the fitted dose curve at least 0.9, where 1 is the maximum; inactive = score below 0.9); conditions: HepG2 Attagene cis-factorial SOX reporter, mRNA; actives raise or lower the signal
Procedure, shortened: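 HepG2 cells transiently transfected with multiple cis-regulated reporter units, then dosed for 24 h. Reporter mRNA quantified by RT-PCR, fluorescent labelling, HpaI digestion and capillary electrophoresis; bidirectional fit versus DMSO.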

[11] = target: Hepatocyte nuclear factor 4-alpha (Homo sapiens) (UniProt P41235); test: ATG_HNF4a_TRANS: Attagene TRANS-FACTORIAL HepG2 Assay for human Hepatocyte Nuclear Factor 4 alpha (HNF4a) (AID 2282982); conditions: HepG2 HNF4a transactivation reporter, mRNA readout
Chain of Hepatocyte nuclear factor 4-alpha (Homo sapiens) (P41235 whole entry, looked up): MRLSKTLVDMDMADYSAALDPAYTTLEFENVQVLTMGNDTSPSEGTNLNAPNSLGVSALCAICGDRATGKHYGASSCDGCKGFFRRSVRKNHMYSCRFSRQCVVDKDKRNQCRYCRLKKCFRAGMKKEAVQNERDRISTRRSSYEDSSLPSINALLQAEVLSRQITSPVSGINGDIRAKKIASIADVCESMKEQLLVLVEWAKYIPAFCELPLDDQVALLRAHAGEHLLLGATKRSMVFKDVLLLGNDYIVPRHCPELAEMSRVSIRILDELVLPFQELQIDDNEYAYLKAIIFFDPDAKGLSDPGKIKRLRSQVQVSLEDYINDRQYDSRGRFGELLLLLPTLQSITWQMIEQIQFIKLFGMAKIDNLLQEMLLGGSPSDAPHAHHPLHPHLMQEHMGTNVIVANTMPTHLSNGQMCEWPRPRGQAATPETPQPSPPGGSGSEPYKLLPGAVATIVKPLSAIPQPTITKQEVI
Procedure, shortened: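 Transfected HepG2 reporter cells are dosed for 24 h; reporter RNA is reverse-transcribed, amplified, fluorescently labelled and HpaI-digested before CE sizing. Positive-direction fit against DMSO.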

[12] = ATG_M_32_TRANS: Attagene TRANS-FACTORIAL HepG2 Assay for M32 Transcription Factor (Internal Marker) (AID 2282984); conditions: HepG2 Attagene TRANS M32 internal marker reporter;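 also: transcript level of a background control reporter unit measured by RT-PCR and capillary electrophoresis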
Procedure, shortened: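 Using transiently transfected HepG2 cells exposed to test chemicals for 24 h, reporter transcripts are converted to labelled cDNA fragments and quantified by capillary electrophoresis. DMSO defines the activity baseline.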

[13] = target: human Retinoid X Receptor beta (RXRb), RXRB (gene 6257) (UniProt P28702); test: ATG_RXRb_TRANS: Attagene TRANS-FACTORIAL HepG2 Assay for human Retinoid X Receptor beta (RXRb) (AID 2283013)
Chain of human Retinoid X Receptor beta (RXRb), RXRB (gene 6257) (P28702 whole entry, looked up): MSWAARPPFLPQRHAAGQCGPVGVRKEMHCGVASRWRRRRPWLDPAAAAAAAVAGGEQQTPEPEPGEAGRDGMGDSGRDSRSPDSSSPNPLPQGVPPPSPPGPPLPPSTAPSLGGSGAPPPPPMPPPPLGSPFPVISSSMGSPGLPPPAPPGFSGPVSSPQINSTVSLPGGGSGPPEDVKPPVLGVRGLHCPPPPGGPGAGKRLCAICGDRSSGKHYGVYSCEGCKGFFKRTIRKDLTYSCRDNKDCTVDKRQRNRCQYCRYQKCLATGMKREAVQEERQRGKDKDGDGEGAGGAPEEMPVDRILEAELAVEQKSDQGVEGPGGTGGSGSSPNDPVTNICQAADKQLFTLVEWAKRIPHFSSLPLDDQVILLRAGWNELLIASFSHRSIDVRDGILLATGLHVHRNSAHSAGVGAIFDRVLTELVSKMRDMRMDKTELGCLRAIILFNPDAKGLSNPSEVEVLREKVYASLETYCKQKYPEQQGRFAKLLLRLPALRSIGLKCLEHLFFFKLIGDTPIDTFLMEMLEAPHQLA
Procedure, shortened: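 Multiplexed TRANS reporter assay in HepG2; 24 h dosing; reporter mRNA by RT-PCR/CE fluorescence; gain-of-signal relative to DMSO.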

[14] = TOX21_p53_BLA_p2_viability: Viability Assessment in the Tox21 HCT-116 p53 Agonism Beta-lactamase Assay, Phase 2 (AID 2283591);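 also: compound exposure lasted 16 h at 37 °C; actives lower the ATP signal meaning cytotoxicity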
Procedure, shortened: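 Cytotoxicity readout: CellTiter-Glo ATP luminescence, 30 min at room temperature, after the beta-lactamase read. Cells were HCT116 exposed 16 h at 37C to compounds pin-transferred at 217-fold dilution from DMSO stocks.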

[15] = target: Cellular tumor antigen p53 (Homo sapiens) (UniProt P04637); test: TOX21_p53_BLA_p2_ratio: Tox21 HCT-116 p53 Agonism Beta-lactamase Assay, Ratio, Phase 2 (AID 2283592)
Chain of Cellular tumor antigen p53 (Homo sapiens) (P04637 whole entry, looked up): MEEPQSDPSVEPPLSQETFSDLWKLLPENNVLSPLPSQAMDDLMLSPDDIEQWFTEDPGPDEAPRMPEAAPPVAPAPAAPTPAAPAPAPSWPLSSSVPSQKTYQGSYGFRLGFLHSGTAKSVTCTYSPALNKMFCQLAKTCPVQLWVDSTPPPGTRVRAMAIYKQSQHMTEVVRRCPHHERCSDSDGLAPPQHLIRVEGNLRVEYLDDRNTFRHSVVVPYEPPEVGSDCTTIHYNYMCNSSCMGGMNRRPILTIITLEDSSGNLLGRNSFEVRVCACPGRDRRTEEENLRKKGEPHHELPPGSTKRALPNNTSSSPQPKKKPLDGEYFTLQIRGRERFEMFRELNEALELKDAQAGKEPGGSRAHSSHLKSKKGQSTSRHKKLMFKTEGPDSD
Procedure, shortened: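 HCT116 p53-bla; 4000 cells/well; 5 h pre-incubation; cpd in DMSO, 217-fold dilution; 16 h 37C/5% CO2; CCF4-AM 2 h RT; Ex 405, Em 460/530 ratio; DMSO = baseline; positive fitting direction.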

[16] = TOX21_p53_BLA_p3_viability: Viability Assessment in the Tox21 HCT-116 p53 Agonism Beta-lactamase Assay, Phase 3 (AID 2283593);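 also: cells exposed to compound for 16 h before reading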
Procedure, shortened: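 Cellular ATP was quantified by CellTiter-Glo luminescence, read after 30 min at room temperature. Beforehand, HCT116 cells (4000/well) received compound 5 h post-seeding, 217-fold diluted from DMSO, then incubated 16 h at 37C.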

[17] = target: Cellular tumor antigen p53 (Homo sapiens) (UniProt P04637); test: TOX21_p53_BLA_p3_ratio: Tox21 HCT-116 p53 Agonism Beta-lactamase Assay, Ratio, Phase 3 (AID 2283596)
Procedure, shortened: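 HCT116 p53-bla cells (4000/well) given compound in DMSO (217-fold dilution) after 5 h, incubated 16 h at 37C. CCF4-AM substrate 2 h at room temperature; 460/530 nm emission ratio, gain fitted against DMSO.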

[18] = target: Cellular tumor antigen p53 (Homo sapiens) (UniProt P04637); test: TOX21_p53_BLA_p5_ratio: Tox21 HCT-116 p53 Agonism Beta-lactamase Assay, Ratio, Phase 5 (AID 2283599)
Procedure, shortened: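 Beta-lactamase reporter ratio (blue 460 nm over green 530 nm, 405 nm excitation) after 2 h CCF4-AM loading, in HCT-116 cells exposed 16 h at 37 C to compounds pinned at 217-fold dilution. Increases relative to DMSO baseline scored.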

[19] = TOX21_p53_BLA_p5_viability: Viability Assessment in the Tox21 HCT-116 p53 Agonism Beta-lactamase Assay, Phase 5 (AID 2283600)
Procedure, shortened: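 4000 cells/well; 5 h pre-incubation; DMSO compounds pin-transferred, 217-fold dilution; 16 h, 37C/5% CO2; CCF4-AM 2 h RT; CellTiter-Glo 30 min RT; luminescence.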

[20] = target: Cellular tumor antigen p53 (Homo sapiens) (UniProt P04637); test: TOX21_p53_BLA_p4_ratio: Tox21 HCT-116 p53 Agonism Beta-lactamase Assay, Ratio, Phase 4 (AID 2283601)
Procedure, shortened: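 Signal is the blue/green (460nm/530nm) ratio of cleaved versus uncleaved CCF4-AM substrate, read after 2 h substrate loading. Cells were HCT116 carrying the p53-responsive beta-lactamase reporter, dosed 16 h at 37C, 5% CO2; CellTiter-Glo measured in parallel.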

Measured: AC50

CCCC[N+]1(C)CCCC1
inactive: [1] | [2] | [3] | [4] | [5] | [6]

Oc1ccc(Cl)cc1C1CCCC1
active: [4] 7.76 µM | [10] 37.5 µM | [5] 39.1 µM | [6] 17.6 µM | [13] 3.12 µM | [20] 55.6 µM
not listed: [1]
inactive: all other assays above

CCCCCC[C@@H](O)C/C=C\CCCCCCCC(=O)O
active: [9] 100 µM | [5] 8.72 µM | [13] 30.9 µM | [15] 68.9 µM | [16] 30.5 µM | [17] 36.6 µM | [18] 37.4 µM | [20] 73.6 µM
inactive: [1] | [3] | [8] | [4] | [10] | [11] | [12] | [6] | [14] | [15] | [16] | [17] | [18] | [19] | [20]

O=C(C(=O)c1ccccc1)c1ccccc1
active: [4] 42.8 µM
inactive: [1] | [3] | [8] | [10] | [11] | [12] | [15] | [17] | [20]

CC(=O)OC(C)(C)Cc1ccccc1
not listed: [2] | [3] | [8] | [12] | [13] | [18]
inactive: all other assays above

C=C1CC[C@H]2C[C@@H]1C2(C)C
inactive: [7] | [2] | [9] | [10] | [11] | [6]

O=[N+]([O-])c1ccc2nc[nH]c2c1
inactive: [2] | [3] | [8] | [4] | [9]

CCCN[C@H]1CCc2nc(N)sc2C1
not listed: [3] | [5] | [6] | [7] | [11] | [12]
inactive: all other assays above

COCCCN
not listed: [1] | [4] | [7] | [10] | [16]
inactive: all other assays above

CC/C=C\CC/C=C/C(OCC)OCC
active: [10] 147 µM
inactive: [7] | [3] | [8] | [9] | [11] | [12] | [5] | [18]

Oc1cccc2ccccc12
active: [4] 5.66 µM
not listed: [7] | [11] | [12] | [15] | [17]
inactive: all other assays above

F[B-](F)(F)F
inactive: [1] | [3] | [9] | [10] | [11] | [12] | [6]

O=C(O)/C=C/C(=O)O
inactive: [1] | [2] | [3] | [8] | [4] | [9] | [10] | [12] | [5]

CC(C)CC(=O)O
not listed: [1] | [2] | [3] | [5] | [6] | [12] | [13] | [19]
inactive: all other assays above

CCCCCCCCCC/C=C/C1CC(=O)OC1=O (stereo unspecified)
not listed: [2] | [4] | [7] | [11]
inactive: all other assays above

COC(=O)/C=C\C(=O)OC
active: [4] 6.26 µM
not listed: [1] | [3] | [6] | [9] | [10] | [12] | [14] | [17]
inactive: all other assays above

O=C(O)Cc1c[nH]c2ccccc12
active: [4] 35.4 µM | [13] 73.7 µM
not listed: [1] | [7] | [9] | [10]
inactive: all other assays above

CC/C=C\CCO
not listed: [4] | [7] | [8] | [13] | [14] | [16] | [17] | [20]
inactive: all other assays above

CC[N+](CC)(CC(=O)Nc1c(C)cccc1C)Cc1ccccc1
active: [4] 32.4 µM
inactive: [1] | [2] | [3] | [9] | [10] | [11] | [12] | [5] | [6]

CCCCOC(=O)COc1ccc(Cl)cc1Cl
not listed: [1] | [5] | [6] | [9] | [10] | [15] | [16]
inactive: all other assays above

NCc1ccccc1
not listed: [3] | [4] | [6] | [7] | [9] | [17] | [19]
inactive: all other assays above

Reference: PubChem BioAssay (EPA / NIEHS)
